Bioassay records deposited in PubChem by National Center for Advancing Translational Sciences (NCATS).
Rows were chosen to be rich in hits. Some 12% of all compounds tested hit in one or more screens of this group.
Sfp inh: qHTS Assay for Inhibitors of Bacillus subtilis Sfp phosphopantetheinyl transferase (PPTase); 4'-phosphopantetheinyl transferase ffp (Bacillus subtilis), Q9F4F7; Biochemical Sfp PPTase activity, qHTS; Potency, µM, inactives show largest response in the series, negative = inhibition, hits mostly inhibitors; hit rate 3.5% among 310,000; AID 1490, 2009;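 also: the enzyme is Sfp with the accession as filed and its product quenches rhodamine fluorescence; 0% = enzyme reaction without inhibitor and -100% = no enzyme wells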
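Sfp 15 nM + cpd, 15 min RT; start w/ rhodamine-CoA 5 uM, BHQ-2-YbbR 12.5 uM (final); 50 mM Hepes pH 7.6, 10 mM MgCl2, 0.01% NP-40, 0.01% BSA; read 525/598 nm at 0 and 30 min.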
BAZ2B block: qHTS Assay for Inhibitors of BAZ2B; hit rate 4.4% among 360,000; AlphaScreen BAZ2B-H3K14Ac peptide displacement; Bromodomain adjacent to zinc finger domain protein 2B (Homo sapiens), Q9UIF8; Potency, µM (titrated, usually from 114 µM), without a hit: at the highest dose activity change, negative = inhibition, actives largely listed as inhibitors; also: % is scaled to controls: 0 for no effect and ±100 for the full control effect; nearly all actives have a fitted effect of over 60% in size
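Complex of BAZ2B and biotin-H3K14Ac (50 nM apiece) forms over 30 min at RT, then faces library compounds up to 110 uM for another 30 min; AlphaScreen beads added, 20 min dark incubation, luminescence read.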
PLK1 PBD inh: qHTS for Inhibitors of PLK1-PDB (polo-like kinase 1 - polo-box domain): Primary Screen. Serine/threonine-protein kinase PLK1 (Homo sapiens), P53350. Plk1 PBD binding of FITC phosphopeptide, fluorescence polarization. Potency, µM, for the others: max response, negative = inhibition, usual class: inhibitors. hit rate 2.8% among 360,000. AID 720504, 2013; also: series mostly up to about 57 µM; % is scaled to controls: 0 for no effect and ±100 for the full control effect; nearly all actives have a fitted effect of over 65% in size
JMJD2A Tudor: qHTS Assay for Inhibitors of JMJD2A-Tudor Domain; AID 504339, 2011; AlphaScreen JMJD2A-Tudor / H3K4me3 peptide binding; Potency, µM (highest dose often 114 µM), for inactives: at the highest dose activity change, negative = inhibition, usual class: inhibitors; Lysine-specific demethylase 4A (Homo sapiens), O75164; hit rate 4.4% among 390,000; also: % is scaled to controls: 0 for no effect and ±100 for the full control effect; nearly all actives have a fitted effect of over 50% in size
HP1b chromo inh: HTS for Inhibitors of HP1-beta Chromodomain Interactions with Methylated Histone Tails. Chromobox protein homolog 1 (Homo sapiens), P83916. AlphaScreen HP1-beta / biotin-H3K9me3 peptide binding. Potency, µM (doses to about 114 µM), without a hit: at the top dose activity change, negative = inhibition, most hits filed as inhibitors. hit rate 0.56% among 390,000; also: nearly all actives have a fitted effect of over 70% in size
Target sequence (P83916 whole entry, looked up): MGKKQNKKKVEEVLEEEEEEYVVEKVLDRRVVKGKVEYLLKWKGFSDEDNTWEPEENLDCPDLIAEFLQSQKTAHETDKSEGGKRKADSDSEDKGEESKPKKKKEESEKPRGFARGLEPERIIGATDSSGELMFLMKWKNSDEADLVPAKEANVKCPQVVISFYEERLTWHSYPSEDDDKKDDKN
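HP1-beta protein (50 nM final) preincubated 30 min at room temperature with biotinylated H3(1-18)K9me3 peptide (50 nM) in PBS pH 7.4, 0.01% Tween-20, then compound added for 30 min. AlphaScreen streptavidin donor/nickel chelate acceptor beads (10 ug/mL final), 30 min dark, luminescence read.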
G9a block: qHTS Assay for Inhibitors of Histone Lysine Methyltransferase G9a. Histone-lysine N-methyltransferase EHMT2 (Homo sapiens), Q96KQ7. G9a H3K9 monomethylation, AlphaScreen, 2 h. Potency, µM (top dose mostly 102 µM), without a hit: at the highest dose activity, negative = inhibition, actives largely listed as inhibitors. hit rate 8.8% among 350,000. AID 504332, 2011; also: % is scaled to controls: 0 for no effect and ±100 for the full control effect; nearly all actives have a fitted effect of over 75% in size
Target sequence (Q96KQ7 913-1193 limits assumed): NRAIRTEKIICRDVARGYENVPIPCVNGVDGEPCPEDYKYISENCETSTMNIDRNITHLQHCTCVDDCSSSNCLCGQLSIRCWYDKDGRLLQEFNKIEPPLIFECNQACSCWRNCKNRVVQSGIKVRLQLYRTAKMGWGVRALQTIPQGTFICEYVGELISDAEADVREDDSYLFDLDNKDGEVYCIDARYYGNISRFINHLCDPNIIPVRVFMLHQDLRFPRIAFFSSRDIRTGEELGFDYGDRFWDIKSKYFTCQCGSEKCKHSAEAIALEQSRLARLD
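Step 1: enzyme (final 20 nM) with compound, 15 min RT. Step 2: substrate peptide 500 nM and SAM 20 uM, 2 h RT. Step 3: anti-H3K9me1 antibody and AlphaScreen beads, 10 min, then plate read.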
Starred values were filed as active, the others as inactive; ? = inconclusive; nt = not tested or not shown; [ ] = another dose, or the depositor's remark. Calls follow the shape of the dose curve; as a rule, active = well fitted curve in the direction sought with a large enough effect; inconclusive = small, poorly fitted or top-dose-only effect, or another doubt; inactive = no such curve, though single readings can be large; an effect the other way counts as inactive or inconclusive. Potency is read from the fitted curve at half-maximal effect.

SMILES	Sfp inh	BAZ2B block	PLK1 PBD inh	JMJD2A Tudor	HP1b chromo inh	G9a block
O=C(N/N=C/c1cc(Cl)ccc1O)c1cccnc1	24%	7.9µM*	-3%	45µM*	52%	nt
Cc1cc(SCC(=O)NC(=O)NCc2ccco2)nc2ccccc12	25µM*	-11%	?	-18%	24%	?
C=CCn1c(Oc2ccccc2)nc2c1c(=O)n(C)c(=O)n2C	4%	?	3%	1%	28%	nt
CC(=O)[C@@H]1[C@@H]2C(=O)N(c3ccc(F)c(Cl)c3)C(=O)[C@@H]2C2c3ccccc3C=CN21 (some centres undefined)	11%	-6%	nt	nt	nt	6.3µM*
CCc1c(C(=O)NCCc2ccc(N3CCCCC3)cc2)[nH]c2ccc(Cl)cc12	nt	nt	nt	nt	nt	28µM*
CC1(C)CC(c2nc(-c3ccc([N+](=O)[O-])cc3)cs2)CCO1 (centres undefined)	?	?	-20%	-14%[57.1 µM]	7%	50µM*
Oc1cccc(/C=N/N2CCN(C3c4ccccc4-c4ccccc43)CC2)c1	28%	?	7%	40µM*	?	?
CCCOc1ccc(N2C(=O)CC(N3CCN(CCN=CC4=C(O)CC(C)(C)CC4=O)CC3)C2=O)cc1 (centres undefined)	28%	0%	-1%	3%	42%	nt
O=c1oc2cc(O)ccc2c2ccccc12	7%	?	-14%	-4%	15%	2µM*
CCOC(=O)c1cccc(NC(=O)CCc2nnc3ccc(N4CCCCC4)nn23)c1	3%	0%	-18%	-3%	41%	nt
CC1CCCN(C(=O)C2CCN(S(=O)(=O)c3ccc4c(c3)CC(C)N4C(=O)C3CC3)CC2)C1 (centres undefined)	18%	-4%	-3%	4%	58%	4%[59 µM]
CCOc1ccc(CNC(=O)c2ccc(-c3nc(CSc4ccc(C)cc4)c(C)o3)cc2)cc1	nt	-3%	nt	1%	24%	?
COc1ccc(NC(=O)c2ccc3c(c2)N(Cc2cccc(Cl)c2)C(=O)c2ccccc2S3(=O)=O)cc1Cl	nt	-16%	nt	-14%	34%	-6%[59 µM]
CCOC(=O)C1CCCN(C(=O)CSCc2ccccc2)C1 (centres undefined)	4%	-1%	-22%	7%	28%	4%[12.7 µM]
COC(=O)c1ccc(C(NC(=O)OCc2ccccc2)/C(C)=C/[C@@H](C)C(=O)NCc2cc(F)cc(F)c2)cc1 (some centres undefined)	19%	nt	nt	nt	nt	nt
c1ccc2sc(NCC3CCCO3)nc2c1 (centres undefined)	22%	-8%	0%	-5%	43%	3%
COc1ccc(-c2cc(C(F)F)n3ncc(C(=O)Nc4cccc(S(=O)(=O)N5CCOCC5)c4)c3n2)cc1	8%	-9%	?	-21%[11.4 µM]	-16%	nt
C[C@@H]1OC2C3=C(C(=O)[C@H]4O[C@@H]4[C@H]3O)[C@@H]1[C@H]1[C@H](C)OC=C3[C@H](O)[C@H]4O[C@H]4/C(=N\OCc4ccccc4)[C@@]321	5%	nt	nt	nt	nt	nt
Cc1nc(-c2ccc(F)cc2)c(CC(=O)N(C)CC(=O)Nc2ccccc2Br)s1	nt	-3%	-2%	-21%	5%	9%[2.33 µM]
COc1ccc(NC(=O)NNC(=O)COc2ccc3cc(Br)ccc3c2)c(OC)c1	0%	-14%	2%	-1%	28%	36%
Cc1ccc(C(=O)NCC(=O)Nc2ccc3c(c2)CCC3)cc1C	nt	8%	-12%	-7%	5%	1%
O=C1CSCc2nc3ccccc3n21	nt	nt	6%	20µM*	15%	nt
CCc1ccc(OCCCC(=O)Nc2ccc(N3CCOCC3)cc2)cc1	3%	-1%	-29%	-25%	12%	nt
[N-]=[N+]=NC[C@H](Cc1ccccc1)N1CC[C@@H](NC(=O)OCc2ccccc2)CCC1=O	20%	-8%	-8%	-28%	18%	16%
CN(C)S(=O)(=O)c1ccc(Cl)c(NC(=O)CN2CCc3ccccc3C2)c1	1%	-39%	-4%	-14%	55%	45µM*
SMILES	Sfp inh	BAZ2B block	PLK1 PBD inh	JMJD2A Tudor	HP1b chromo inh	G9a block
COC(=O)[C@@]1(Cc2ccc(OC)cc2)[C@H]2c3cc(C(=O)N4CCCC4)n(Cc4ccc(OC)c(OC)c4)c3C[C@H]2CN1C(=O)c1ccccc1	-7%	?	nt	nt	nt	45µM*
Cc1ccc(C(=O)C2=C(O)C(=O)N(Cc3cccnc3)C2c2ccc(Cl)cc2)o1 (centres undefined)	-11%	11%	-2%	-14%	-9%	50µM*
CCOc1ccccc1-c1nc(SCC(=O)c2ccc(OC)c(Br)c2)n[nH]1	nt	2%	nt	-7%	43%	-33%[59 µM]
COc1cc(C2c3cc(O)c(OC)cc3CC(C(=O)O)C2CO)ccc1O (centres undefined)	nt	nt	0%	-17%	-4%	nt
O=C(CNc1ccccc1N1CCCC1=O)Nc1cc(C(F)(F)F)ccc1-n1cncn1	nt	-1%	-2%	0%	22%	-29%
CCOC(=O)c1c(-c2ccco2)csc1NC(=O)COC(=O)c1cnc(C)cn1	nt	50µM*	-12%	?	?	6%[0.501 µM]
Cc1ccc(C)c(SCC(=O)Nc2cc(S(=O)(=O)N3CCOCC3)ccc2C)c1	nt	6%	?	-18%	16%	14µM*
CN(C)C(CNS(=O)(=O)c1ccc(Cl)cc1F)c1ccco1 (centres undefined)	nt	nt	1%	-10%	33%	nt
CCOc1ccc(NC(=O)COC(=O)c2c[nH]c3ccccc23)cc1	nt	nt	-13%	nt	nt	nt
c1ccc2c(c1)OCC(c1nnc3sc(-c4cnccn4)nn13)O2 (centres undefined)	20µM*	5%	28µM*	-26%	-25%	7.9µM*
COc1ccc(NC(=O)CCS(=O)(=O)c2ccc3c(c2)NC(=O)C(C)S3)cc1OC (centres undefined)	8%	-16%[57.1 µM]	6.7µM*	18µM*	0%	18%
Cc1ccc(S(=O)(=O)CC(=O)Nc2nc(-c3ccccc3)cs2)cc1	3%	45%	-12%	-24%	-1%	26%[59 µM]
CNC(=S)NCc1ccc2[nH]c3c(c2c1)CCCC3	?	45µM*	-9%	-30%	-1%	40µM*
CCOC(=O)c1c(NC(=O)C2C3C=CC(C3)C2C(=O)O)sc2c1CC(C)(C)OC2 (centres undefined)	3%	-27%	21µM*	?	-3%	nt
O=S(=O)(c1nccs1)N1CCN(c2nc(-c3cccs3)nc3ccccc23)CC1	nt	nt	nt	-18%	37%	nt
C=CCn1c(C(CC(C)C)CC(C)O)n[nH]c1=S (centres undefined)	-13%	-1%	-23%	8.9µM*	-23%	28µM*
Cc1ccccc1CNC(=O)C1CCCCN1S(=O)(=O)c1ccc(F)cc1 (centres undefined)	nt	13%	nt	9%	34%	-1%[59 µM]
N#Cc1c(NC(=O)CCCC(=O)O)sc2c1CCCCC2	56µM*	23%	-13%	0%	10%	29%[59 µM]
O=C(CN(CC(=O)N1CCOCC1)S(=O)(=O)c1ccc(Br)s1)N1CCOCC1	nt	nt	24µM*	?	-5%	nt
COc1ccc2nc3cc(Cl)ccc3c(C#N)c2c1	6%	-14%	-19%	-14%	-7%	50µM*
